Assay outcomes (PubChem BioAssay)
Cav3 T inh – blocks human Cav3.2 T-type calcium channel. Cav3.2-expressing cells, Fluo-4 calcium fluorescence FDSS; hits give low values. B-score at 10 µM. hit rate 4% among 100,000;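 active = single-dose well whose peak fluorescence ratio is a statistical outlier from its plate by either plate-standardised score or position-corrected B-score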
Target sequence (O95180 whole entry, looked up): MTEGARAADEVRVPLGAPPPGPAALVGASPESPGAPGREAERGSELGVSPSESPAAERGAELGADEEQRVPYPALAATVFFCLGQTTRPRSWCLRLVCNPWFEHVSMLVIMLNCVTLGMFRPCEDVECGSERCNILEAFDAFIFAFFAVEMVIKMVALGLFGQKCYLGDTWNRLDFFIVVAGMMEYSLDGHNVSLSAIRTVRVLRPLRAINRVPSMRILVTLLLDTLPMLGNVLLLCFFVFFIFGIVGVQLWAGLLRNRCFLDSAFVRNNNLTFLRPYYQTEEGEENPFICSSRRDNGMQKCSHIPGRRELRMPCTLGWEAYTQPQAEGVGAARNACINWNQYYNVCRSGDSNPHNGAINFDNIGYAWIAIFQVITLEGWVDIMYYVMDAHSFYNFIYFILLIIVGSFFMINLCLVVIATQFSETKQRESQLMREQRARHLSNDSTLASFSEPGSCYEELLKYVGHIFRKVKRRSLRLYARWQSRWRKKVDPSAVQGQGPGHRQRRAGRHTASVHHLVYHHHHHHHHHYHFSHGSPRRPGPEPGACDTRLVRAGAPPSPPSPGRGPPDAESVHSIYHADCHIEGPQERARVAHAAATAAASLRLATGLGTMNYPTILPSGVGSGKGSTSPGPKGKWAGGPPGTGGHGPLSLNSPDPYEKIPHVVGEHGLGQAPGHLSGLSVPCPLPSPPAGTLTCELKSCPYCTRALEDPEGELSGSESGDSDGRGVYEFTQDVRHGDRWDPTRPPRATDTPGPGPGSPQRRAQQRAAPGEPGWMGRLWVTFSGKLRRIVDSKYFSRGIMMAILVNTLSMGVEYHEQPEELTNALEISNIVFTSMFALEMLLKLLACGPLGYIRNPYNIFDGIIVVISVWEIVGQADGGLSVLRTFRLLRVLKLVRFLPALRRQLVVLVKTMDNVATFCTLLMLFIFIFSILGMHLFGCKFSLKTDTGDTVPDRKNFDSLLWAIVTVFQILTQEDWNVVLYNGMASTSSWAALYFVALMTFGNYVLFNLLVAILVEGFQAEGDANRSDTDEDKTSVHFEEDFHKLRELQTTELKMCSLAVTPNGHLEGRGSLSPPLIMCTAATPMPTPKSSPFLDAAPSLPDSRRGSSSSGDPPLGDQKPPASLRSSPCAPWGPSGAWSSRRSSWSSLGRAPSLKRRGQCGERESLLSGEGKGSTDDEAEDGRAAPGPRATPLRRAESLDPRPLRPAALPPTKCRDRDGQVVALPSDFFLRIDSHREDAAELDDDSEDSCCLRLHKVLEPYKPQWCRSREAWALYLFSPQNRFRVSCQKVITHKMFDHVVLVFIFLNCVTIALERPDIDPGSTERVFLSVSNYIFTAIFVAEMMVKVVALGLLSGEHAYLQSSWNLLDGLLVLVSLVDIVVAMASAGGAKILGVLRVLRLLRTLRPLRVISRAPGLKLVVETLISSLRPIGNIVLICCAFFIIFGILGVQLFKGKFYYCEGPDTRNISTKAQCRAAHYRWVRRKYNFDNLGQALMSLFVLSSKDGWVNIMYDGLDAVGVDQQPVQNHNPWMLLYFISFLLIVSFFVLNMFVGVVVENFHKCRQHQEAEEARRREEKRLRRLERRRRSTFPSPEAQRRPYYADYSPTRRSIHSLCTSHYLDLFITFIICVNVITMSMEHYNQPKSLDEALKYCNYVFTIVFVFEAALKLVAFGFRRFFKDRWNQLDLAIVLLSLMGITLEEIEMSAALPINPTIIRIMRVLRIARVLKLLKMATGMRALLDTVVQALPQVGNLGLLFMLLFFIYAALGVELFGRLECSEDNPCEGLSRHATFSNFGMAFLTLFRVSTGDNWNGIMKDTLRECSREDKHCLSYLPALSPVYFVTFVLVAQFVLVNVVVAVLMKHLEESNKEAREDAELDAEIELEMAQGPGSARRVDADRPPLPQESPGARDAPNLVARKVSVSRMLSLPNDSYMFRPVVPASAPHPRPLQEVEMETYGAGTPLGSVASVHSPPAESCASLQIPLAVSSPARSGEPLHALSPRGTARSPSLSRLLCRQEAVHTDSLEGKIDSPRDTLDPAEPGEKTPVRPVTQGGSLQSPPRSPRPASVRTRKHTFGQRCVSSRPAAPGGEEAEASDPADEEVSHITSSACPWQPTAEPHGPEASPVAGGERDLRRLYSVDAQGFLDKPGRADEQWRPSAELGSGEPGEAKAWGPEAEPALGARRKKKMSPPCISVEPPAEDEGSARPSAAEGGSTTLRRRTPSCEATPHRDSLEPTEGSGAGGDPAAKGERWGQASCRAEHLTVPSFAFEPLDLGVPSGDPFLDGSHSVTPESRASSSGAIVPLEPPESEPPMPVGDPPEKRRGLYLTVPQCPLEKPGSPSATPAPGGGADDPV
PostGolgi ctrl – inhibits growth of the yeast control strain; hit rate 5% among 98,000; inhibition, % at 10 µM; AID 738; efflux-deficient yeast background strain, growth absorbance A615, 16 h
DAT uptake mod – human DAT dopamine uptake with cocaine, either direction; Q01959; LLC-PK1 hDAT cells, [14C]-dopamine uptake with cocaine IC80; actives deviate in either direction; B-score at 10 µM; hit rate 1.3% among 110,000; AID 449768;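 active = Z score or B-score, a plate-position-corrected score, falls beyond the plate's 99.7% confidence bounds, in either direction; inactive = both scores lie inside the 99.7% bounds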;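 also: scored against the spread of the other compound wells on the same plate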
PLAP activator – activates human placental alkaline phosphatase. purified PLAP enzyme, luminescent substrate read-out; hits give high values. AID 696. hit rate 1.2% among 96,000. activation fold at 20 µM. P05187; in the data active = activation fold above about 2
PostGolgi yeast – growth inhibition of a yeast mutant, post-Golgi transport screen. post-Golgi transport phenotypic cell assay. AID 739. inhibition, % at 10 µM. hit rate 0.9% among 98,000;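 also: yeast cells grown in 1536-well plates; yeast grown about 18 h at 30C before absorbance read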
An asterisk follows results filed as active. Most compounds without a hit are left out; they make up all but 9.6% or so of the library. Rule as the data show it, unless noted: active = inhibition above about 30%; inactive = the rest.

For COc1ccc(CC(=O)Nc2ccc(S(=O)(=O)Nc3nccc(C)n3)cc2)cc1 the results were PostGolgi ctrl 18.0, DAT uptake mod 0.0799, PLAP activator 2.1* and PostGolgi yeast 0.7.
For CC(C)(C)NC(=O)COC(=O)Cc1ccc(Cl)cc1 the results were Cav3 T inh -0.0864, PostGolgi ctrl -4.6, DAT uptake mod 1.44, PLAP activator 1.2 and PostGolgi yeast 1.0.
COc1ccccc1N1CCN(C(=O)c2sc3nc(-c4ccc(F)cc4)cn3c2C)CC1 was read as PostGolgi ctrl 45.3*, PLAP activator 1.4 and PostGolgi yeast -9.1.
CC1=C(C(=O)OCC(Br)(Br)Br)C(c2cccc([N+](=O)[O-])c2)NC(=O)N1CCCC(=O)O (stereo not given) was read as Cav3 T inh -1.03 and DAT uptake mod -0.199.
CCc1cc2c(=O)n(Cc3ccco3)c(SCc3c(C)noc3C)nc2s1 was read as Cav3 T inh -2.87, PostGolgi ctrl 32.5*, DAT uptake mod -0.349, PLAP activator 1.2 and PostGolgi yeast -4.5.
For Cc1cccc(N2CCN(S(=O)(=O)c3ccc4c(c3)CCN4C(=O)CCC(=O)O)CC2C)c1 (stereo not given) the results were Cav3 T inh 1.73, PostGolgi ctrl 14.9, DAT uptake mod -0.0477, PLAP activator 1.4 and PostGolgi yeast -4.0.
`CCOC(=O)c1oc2ccccc2c1CN1CCN(c2ccccc2)CC1` gave Cav3 T inh -4.77*, PostGolgi ctrl 10.4, DAT uptake mod -0.744, PLAP activator 1.5 and PostGolgi yeast -0.5.
Screening CCn1c(CNC(=O)c2ccco2)nnc1SCC(=O)Nc1cc(C)c(C)cc1Br returned Cav3 T inh 0.0194, PostGolgi ctrl 1.7, DAT uptake mod -0.052, PLAP activator 0.8 and PostGolgi yeast 3.5.
Screening CC(C)n1c(SCC(=O)Nc2nc3c(s2)CCCC3)nc2c1c(=O)n(C)c(=O)n2C returned Cav3 T inh -2.2 and DAT uptake mod 0.175.
For CC(C)C1N=C2c3ccccc3N=C(SCc3cc(=O)n4cc(Cl)ccc4n3)N2C1=O (stereo not given) the results were Cav3 T inh 1.77, PostGolgi ctrl 8.1, DAT uptake mod -7.11*, PLAP activator 1.3 and PostGolgi yeast -1.4.
Screening COc1cc(/C=N/c2oc(-c3ccccc3)cc2C#N)ccc1O returned Cav3 T inh -0.422, PostGolgi ctrl 18.9, DAT uptake mod 1.87, PLAP activator 1.1 and PostGolgi yeast 14.7.
C#CCSc1nnc(C)c(C)n1 was read as Cav3 T inh 0.421 and DAT uptake mod 0.00323.
For COc1cc(C)c(Cl)cc1S(=O)(=O)N(C)C the results were Cav3 T inh 0.257, PostGolgi ctrl 9.1, DAT uptake mod -0.017, PLAP activator 1.4 and PostGolgi yeast -9.5.
`COc1cccc(CNC(=O)C23CN(Cc4ccccc4)CC2C(c2ccc([N+](=O)[O-])cc2)=NO3)c1` (stereo not given) gave Cav3 T inh -1.62, PostGolgi ctrl 33.2*, DAT uptake mod -0.0318, PLAP activator 1.2 and PostGolgi yeast -3.9.
N#CC1(C#N)C2=C(CCCC2)NC(c2ccccc2)C1(C#N)C#N (stereo not given) was read as Cav3 T inh -1.3, PostGolgi ctrl 24.9, DAT uptake mod -0.249, PLAP activator 1.5 and PostGolgi yeast -3.5.
Screening Cc1ccc(-n2c(C)cc(/C=N/NC(=O)CN(c3ccc(C)cc3C)S(C)(=O)=O)c2C)cc1 returned Cav3 T inh -8.44*, PostGolgi ctrl 1.4, DAT uptake mod 0.0118, PLAP activator 1.5 and PostGolgi yeast 7.8.
`Cc1ccccc1NC(=O)c1sc(Cl)nc1-c1ccccc1` gave Cav3 T inh 1.9, PostGolgi ctrl 39.2*, DAT uptake mod -1.33, PLAP activator 1 and PostGolgi yeast -9.9.
Cc1ccc(C2=[N+]([O-])C(C)(C)CC2)cc1 was read as Cav3 T inh -1.74, PostGolgi ctrl 32.5*, DAT uptake mod -0.0166, PLAP activator 0.9 and PostGolgi yeast 1.9.
Screening Cc1ccc(C2CC(C(F)(F)F)n3ncc(C(=O)NCc4ccco4)c3N2)cc1 (stereo not given) returned Cav3 T inh -5.76*, PostGolgi ctrl 17.2, DAT uptake mod 1.98, PLAP activator 1 and PostGolgi yeast -9.2.
`O=C1CCN(Cc2nnnn2CC2CCCO2)c2ccccc2N1` (stereo not given) gave Cav3 T inh -0.00404, PostGolgi ctrl 11.4, DAT uptake mod -0.771, PLAP activator 1 and PostGolgi yeast -1.3.
CCCC(c1nnnn1CS(=O)(=O)c1ccc(C)cc1)N1CCN(c2ccccc2)CC1 (stereo not given) was read as Cav3 T inh -3.54, PostGolgi ctrl 30.9*, PLAP activator 0.9 and PostGolgi yeast -7.6.
For CCOc1ccccc1C(=O)NC(CO)C(=O)O (stereo not given) the results were Cav3 T inh 1.43, PostGolgi ctrl -12.4, DAT uptake mod -0.0606, PLAP activator 1.1 and PostGolgi yeast 18.6.
CCCCn1c(CN2CCN(C(=O)c3ccco3)CC2)nc2c1c(=O)n(C)c(=O)n2C was read as Cav3 T inh 0.515, PostGolgi ctrl -9.7, DAT uptake mod 0.513 and PostGolgi yeast 3.5.
`O=C(Nc1ccccc1)OCc1ccccn1` gave Cav3 T inh 1.39, PostGolgi ctrl 0.6, DAT uptake mod -0.812, PLAP activator 0.9 and PostGolgi yeast -1.0.
For NCCc1nnc(SCc2c(F)cccc2Cl)o1 the results were Cav3 T inh 0.786, PostGolgi ctrl -0.8, DAT uptake mod 0.193, PLAP activator 0.9 and PostGolgi yeast -3.4.
`COc1cccc(N2C(=O)C3CCCN3C2c2ccc(Cl)cc2)c1` (stereo not given) gave Cav3 T inh -1.01, PostGolgi ctrl -2.9, DAT uptake mod -0.0722, PLAP activator 1.6 and PostGolgi yeast -6.6.
For CCCC(=O)NC(c1ccco1)c1c(O)ccc2ccccc12 (stereo not given) the results were Cav3 T inh -1.26, PostGolgi ctrl 5.8, DAT uptake mod 0.0496, PLAP activator 1.3 and PostGolgi yeast -1.4.
`COc1ccc(C)cc1NC(=O)c1nnn(Cc2cc(C)ccc2C)c1N` gave Cav3 T inh -1.74, PostGolgi ctrl 18.4, DAT uptake mod -0.00135, PLAP activator 0.9 and PostGolgi yeast 1.0.
`O=C(NC1CCCCC1)N1CCSC1=Nc1ccccc1` gave Cav3 T inh -3.99*, PostGolgi ctrl 49.8*, DAT uptake mod -0.208, PLAP activator 1.4 and PostGolgi yeast 5.3.
CC(/C=N/n1c(C2CCCCC2)n[nH]c1=S)=C\c1ccccc1 was read as Cav3 T inh -0.592, PostGolgi ctrl 44.2*, DAT uptake mod -0.0317, PLAP activator 1.2 and PostGolgi yeast 4.2.
For COCc1cc(C)nc(OCC(=O)N/N=C\c2cc(C)n(-c3cccc(C(F)(F)F)c3)c2C)c1C#N the results were Cav3 T inh -4.85*, PostGolgi ctrl 1.5, DAT uptake mod 1.9, PLAP activator 1.7 and PostGolgi yeast -3.3.
For CCCCN(CC(=O)Nc1c(C)cccc1CC)C(=O)SCC the results were Cav3 T inh -3.76*, PostGolgi ctrl 9.2, DAT uptake mod -1.25, PLAP activator 1.1 and PostGolgi yeast 0.8.
`CCOC(=O)c1cnc(SCC(=O)NCc2cccs2)nc1N` gave Cav3 T inh 0.172, PostGolgi ctrl 22.3, DAT uptake mod 0.0427, PLAP activator 0.9 and PostGolgi yeast 0.3.
For Cc1cccc(-n2c(C)cc(/C=N/NC(=O)c3cccc([N+](=O)[O-])c3C)c2C)c1 the results were Cav3 T inh -3.7*, PostGolgi ctrl 25.3, DAT uptake mod 1.06, PLAP activator 1.2 and PostGolgi yeast 11.0.
